Paper PMC5913336, “True equilibrium measurement of transcription factor-DNA binding affinities using automated polarization microscopy”

Target: T1, Slp1-FL (Drosophila melanogaster, UniProt P32030)
T1 sequence: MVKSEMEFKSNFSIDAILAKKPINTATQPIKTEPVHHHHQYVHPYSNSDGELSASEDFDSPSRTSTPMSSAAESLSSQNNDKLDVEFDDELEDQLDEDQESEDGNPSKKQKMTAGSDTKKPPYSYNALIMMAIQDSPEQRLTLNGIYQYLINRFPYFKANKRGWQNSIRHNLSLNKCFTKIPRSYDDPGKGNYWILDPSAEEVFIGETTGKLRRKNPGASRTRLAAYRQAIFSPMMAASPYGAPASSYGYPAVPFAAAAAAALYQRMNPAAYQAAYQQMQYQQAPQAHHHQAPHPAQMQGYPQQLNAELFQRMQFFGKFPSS
Assay: FP; 33 mM phosphate pH 7.0, 90 mM NaCl, 0.01% Tween 20, 0.1 mM DTT, 0.5% agarose; room temperature
Settings: tags: N-GST (pGEX-6P-1, kept); dsDNA, one strand shown

Sequence | binding signal
ACGTGTCTACACTTA | 22.3 Kd / Kd of best base at the position
ACGTCTTTACACTTA | 68.8 Kd / Kd of best base at the position
ACGTGTTTAAACTTA | 44.8 Kd / Kd of best base at the position
ACCTGTTTACACTTA | 3.03 Kd / Kd of best base at the position

Target: T2, Gt (Drosophila melanogaster, UniProt P39572 369-448)
T2 sequence: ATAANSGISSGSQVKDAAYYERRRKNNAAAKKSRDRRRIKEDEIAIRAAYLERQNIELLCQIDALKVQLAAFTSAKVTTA
Assay: as above
Settings: tags: N-GST (pGEX-6P-1, kept); chain copies: 2; dsDNA, one strand shown

Sequence | binding signal | Kd [nM]
ATTACCTAACC | 45.8 Kd / Kd of best base at the position | –
ATAACGTAACC | 174 Kd / Kd of best base at the position | –
ATTACGTAACT | 4.28 Kd / Kd of best base at the position | –
ATTCCGTAACC | 1830 Kd / Kd of best base at the position | –
ATTAGGTAACC | 56.6 Kd / Kd of best base at the position | –
ATTACGTGACC | 18.9 Kd / Kd of best base at the position | –
ATTACGTAACA | 2.19 Kd / Kd of best base at the position | –
ATTACGGAACC | 460 Kd / Kd of best base at the position | –
ATTACGTATCC | 549 Kd / Kd of best base at the position | –
ATTACGCAACC | 4.03 Kd / Kd of best base at the position | –
ATTACGAAACC | 316 Kd / Kd of best base at the position | –
TTTACGTAACC | 6.92 Kd / Kd of best base at the position | –
ATTACTTAACC | 567 Kd / Kd of best base at the position | –
ATTATGTAACC | 3.81 Kd / Kd of best base at the position | –
ATTACGTTACC | 518 Kd / Kd of best base at the position | –
ATTGCGTAACC | 3.54 Kd / Kd of best base at the position | –
ATTACGTAAAC | 10.5 Kd / Kd of best base at the position | –

Sequence | binding signal | Kd [nM]
ATCACGTAACC | 40.1 Kd / Kd of best base at the position | –
ATTAAGTAACC | 133 Kd / Kd of best base at the position | –
ATTTCGTAACC | 177 Kd / Kd of best base at the position | –
ATTACGTAAGC | 3.37 Kd / Kd of best base at the position | –
ATTACGTAGCC | 1020 Kd / Kd of best base at the position | –
ATGACGTAACC | 3.59 Kd / Kd of best base at the position | –
ATTACATAACC | 3.03 Kd / Kd of best base at the position | –
AGTACGTAACC | 155 Kd / Kd of best base at the position | –
ATTACGTCACC | 5.02 Kd / Kd of best base at the position | –
ACTACGTAACC | 121 Kd / Kd of best base at the position | –
ATTACGTACCC | 1620 Kd / Kd of best base at the position | –
ATTACGTAATC | 1.58 Kd / Kd of best base at the position | –
AATACGTAACC | 113 Kd / Kd of best base at the position | –
GTTACGTAACC | 1.09 Kd / Kd of best base at the position | –
ATTACGTAACC | – | ~0.9
CTTACGTAACC | 2.33 Kd / Kd of best base at the position | –
ATTACGTAACG | 3.4 Kd / Kd of best base at the position | –
